# PubChem BioAssay (EPA / NIEHS)
# Where “and” joins values, the source holds several entries; their conditions need not be identical. Identical values can stand only once. Inconclusive results are not listed. Where a structure was tested more than once in an assay, its records may differ in their call. Calls of active or inactive are those of the source. How the source made its calls, unless noted: active means hit-call score of the fitted dose curve at least 0.9, where 1 is the maximum; inconclusive means response in the unintended direction; inactive means score below 0.9.
# What was measured:
# [1] = target: human Retinoid X Receptor beta (RXRb), RXRB (gene 6257) (UniProt P28702); test: ATG_RXRb_TRANS: Attagene TRANS-FACTORIAL HepG2 Assay for human Retinoid X Receptor beta (RXRb) (AID 2283013)
# Procedure, shortened: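 Transfect HepG2 with GAL4-UAS multi-reporter constructs (chimeric NR-Gal4, TRANS format); dose compound 24 h; isolate RNA, RT-PCR, FAM primer extension, HpaI digest; quantify by capillary electrophoresis; positive direction vs DMSO.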
# [2] = target: human Thyroid Receptor alpha (THRa1), THRA (gene 7067) (UniProt P10827); test: ATG_THRa1_TRANS: Attagene TRANS-FACTORIAL HepG2 Assay for human Thyroid Receptor alpha (THRa1) (AID 2283014)
# Procedure, shortened: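 Transient HepG2 transfection, NR-Gal4 chimera driving GAL4-UAS reporters; 24 h compound exposure; total RNA, oligo(dT) RT, PCR, fluorescent primer extension, capillary electrophoresis. Upward direction vs DMSO control.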
# [3] = read-out: E-selectin (Homo sapiens) (UniProt P16581); test: BSK_3C_Eselectin: BioMAP Diversity Plus: 3C Assay for Eselectin Biomarker Activity (AID 2283015; active means hit-call score of the fitted dose curve at least 0.9, where 1 is the maximum; inactive means score below 0.9;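 on outcome: cell surface E-selectin protein quantified by ELISA 24 h after dosing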); settings: primary human endothelial cells (HUVEC); actives raise or lower the signal
# Procedure, shortened: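 HUVEC, 3C stimulation; compound exposure 24 h; E-selectin by ELISA; gain- or loss-of-signal fitted bidirectionally vs DMSO baseline.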
# [4] = read-out: Interleukin-1 alpha (IL1a), IL1A (gene 3552); test: BSK_BE3C_IL1a: BioMAP Diversity Plus: BE3C Assay for Interleukin-1 alpha (IL1a) Biomarker Activity (AID 2283016; active means hit-call score of the fitted dose curve at least 0.9, where 1 is the maximum; inactive means score below 0.9); settings: primary human bronchial epithelial cells; actives raise or lower the signal
# Procedure, shortened: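 BE3C primary human bronchial epithelium; cpd 24 h; IL-1a by ELISA; bidirectional fit vs DMSO; parallel SRB (0.1% SRB, 10% TCA fix, 560 nm) for cytotoxicity.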
# [5] = read-out: Monocyte Chemoattractant Protein-1 (MCP1), CCL2 (gene 6347); test: BSK_3C_MCP1: BioMAP Diversity Plus: 3C Assay for Monocyte Chemoattractant Protein-1 (MCP1) Biomarker Activity (AID 2283017; active means hit-call score of the fitted dose curve at least 0.9, where 1 is the maximum; inactive means score below 0.9); settings: primary human endothelial cells (HUVEC); actives raise or lower the signal
# Procedure, shortened: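 HUVEC, 3C system; 24 h chemical exposure; MCP-1 by ELISA; bidirectional curve fit vs DMSO baseline.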
# [6] = read-out: Monocyte Chemoattractant Protein-1 (MCP1), CCL2 (gene 6347); test: BSK_4H_MCP1: BioMAP Diversity Plus: 4H Assay for Monocyte Chemoattractant Protein-1 (MCP1) Biomarker Activity (AID 2283018; active means hit-call score of the fitted dose curve at least 0.9, where 1 is the maximum; inactive means score below 0.9); settings: primary human endothelial cells (HUVEC); actives raise or lower the signal
# Procedure, shortened: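 ELISA read-out of MCP-1 from human vascular endothelial primary cells taken at 24 hours after compound exposure. Activity was fitted in both directions relative to DMSO, which served as negative control.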
# [7] = read-out: Human Leukocyte Antigen - DR isotype (HLADR), HLA-DRA (gene 3122); test: BSK_3C_HLADR: BioMAP Diversity Plus: 3C Assay for Human Leukocyte Antigen - DR isotype (HLADR) Biomarker Activity (AID 2283019; active means hit-call score of the fitted dose curve at least 0.9, where 1 is the maximum; inactive means score below 0.9;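 on outcome: ELISA of cell-surface HLA-DR on HUVEC 24 h after dosing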); settings: primary human endothelial cells (HUVEC); actives raise or lower the signal
# Procedure, shortened: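 HUVEC, 3C stimulation, 24 h post-dose; HLA-DR by ELISA; bidirectional curve fit vs DMSO baseline; gain or loss of signal scored.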
# [8] = read-out: Monokine induced gamma interferon (MIG), CXCL9 (gene 4283); test: BSK_3C_MIG: BioMAP Diversity Plus: 3C Assay for Monokine induced gamma interferon (MIG) Biomarker Activity (AID 2283021; active means hit-call score of the fitted dose curve at least 0.9, where 1 is the maximum; inactive means score below 0.9;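 on AC50: MIG protein level measured by immunoassay in the treated endothelial cultures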); settings: primary human endothelial cells (HUVEC); actives raise or lower the signal
# Procedure, shortened: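 Read-out is ELISA detection of MIG on human umbilical vein endothelial cells, taken 24 h after dosing. Gain or loss of signal was scored relative to DMSO controls using bidirectional curve fitting.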
# [9] = read-out: Interleukin-8 (IL8), CXCL8 (gene 3576); test: BSK_3C_IL8: BioMAP Diversity Plus: 3C Assay for Interleukin-8 (IL8) Biomarker Activity (AID 2283020; active means hit-call score of the fitted dose curve at least 0.9, where 1 is the maximum; inactive means score below 0.9); settings: primary human endothelial cells (HUVEC); actives raise or lower the signal
# Procedure, shortened: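 ELISA read-out of IL-8 from human umbilical vein endothelium, measured 24 h after chemical dosing. Activity is expressed relative to DMSO negative control, with both increases and decreases fitted.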
# [10] = target: human Vitamin D Receptor (VDR), VDR (gene 7421) (UniProt P11473); test: ATG_VDR_TRANS: Attagene TRANS-FACTORIAL HepG2 Assay for human Vitamin D Receptor (VDR) (AID 2283022)
# Procedure, shortened: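 RT-PCR/capillary electrophoresis read-out of reporter mRNA induction in transiently transfected HepG2; 24 h dosing; chimeric NR-Gal4 (TRANS format); gain-of-signal fit against DMSO baseline.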
# human Thyroid Receptor alpha (THRa1), THRA (gene 7067), sequence (P10827 whole entry, looked up, the tested form may be a part): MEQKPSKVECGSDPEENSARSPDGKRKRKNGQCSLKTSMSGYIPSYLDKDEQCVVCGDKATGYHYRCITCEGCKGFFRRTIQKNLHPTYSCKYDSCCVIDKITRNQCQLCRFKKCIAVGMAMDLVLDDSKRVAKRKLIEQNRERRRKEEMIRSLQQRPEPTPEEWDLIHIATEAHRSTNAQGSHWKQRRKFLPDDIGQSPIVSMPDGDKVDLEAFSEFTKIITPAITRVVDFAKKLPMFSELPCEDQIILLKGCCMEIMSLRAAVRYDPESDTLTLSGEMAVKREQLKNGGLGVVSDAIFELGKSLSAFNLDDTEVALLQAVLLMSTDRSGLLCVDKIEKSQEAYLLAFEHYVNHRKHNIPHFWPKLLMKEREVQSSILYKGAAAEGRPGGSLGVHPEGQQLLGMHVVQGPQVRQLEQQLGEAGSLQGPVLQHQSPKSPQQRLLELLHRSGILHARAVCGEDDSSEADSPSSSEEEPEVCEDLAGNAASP
# E-selectin (Homo sapiens), sequence (P16581 whole entry, looked up): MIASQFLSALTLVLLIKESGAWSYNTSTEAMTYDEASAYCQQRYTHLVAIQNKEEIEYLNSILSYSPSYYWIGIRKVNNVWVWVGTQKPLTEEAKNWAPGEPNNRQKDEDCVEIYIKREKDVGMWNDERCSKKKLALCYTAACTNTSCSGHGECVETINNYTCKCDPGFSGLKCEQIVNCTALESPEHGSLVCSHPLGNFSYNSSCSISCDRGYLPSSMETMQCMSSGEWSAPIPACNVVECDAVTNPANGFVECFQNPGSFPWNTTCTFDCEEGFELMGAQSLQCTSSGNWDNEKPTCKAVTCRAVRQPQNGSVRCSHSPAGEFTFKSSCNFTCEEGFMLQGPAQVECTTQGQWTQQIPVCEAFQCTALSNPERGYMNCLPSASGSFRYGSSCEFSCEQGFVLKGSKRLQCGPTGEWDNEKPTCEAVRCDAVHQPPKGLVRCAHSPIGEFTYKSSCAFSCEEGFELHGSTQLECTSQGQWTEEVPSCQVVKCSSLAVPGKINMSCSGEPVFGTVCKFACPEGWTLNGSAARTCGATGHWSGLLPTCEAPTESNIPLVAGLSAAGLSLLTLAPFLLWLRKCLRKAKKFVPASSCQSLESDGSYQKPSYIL
# human Vitamin D Receptor (VDR), VDR (gene 7421), sequence (P11473 whole entry, looked up, the tested form may be a part): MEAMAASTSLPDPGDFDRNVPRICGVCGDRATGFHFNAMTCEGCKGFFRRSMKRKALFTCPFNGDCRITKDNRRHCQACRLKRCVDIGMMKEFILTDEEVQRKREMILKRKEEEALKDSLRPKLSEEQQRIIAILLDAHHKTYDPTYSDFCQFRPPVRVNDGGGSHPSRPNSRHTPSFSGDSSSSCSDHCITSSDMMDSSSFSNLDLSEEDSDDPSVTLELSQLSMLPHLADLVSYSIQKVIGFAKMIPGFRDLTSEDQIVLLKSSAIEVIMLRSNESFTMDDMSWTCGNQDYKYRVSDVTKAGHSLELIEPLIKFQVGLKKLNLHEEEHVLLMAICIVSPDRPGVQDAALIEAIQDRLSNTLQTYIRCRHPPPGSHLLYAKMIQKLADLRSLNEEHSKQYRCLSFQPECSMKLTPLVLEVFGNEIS
# human Retinoid X Receptor beta (RXRb), RXRB (gene 6257), sequence (P28702 whole entry, looked up, the tested form may be a part): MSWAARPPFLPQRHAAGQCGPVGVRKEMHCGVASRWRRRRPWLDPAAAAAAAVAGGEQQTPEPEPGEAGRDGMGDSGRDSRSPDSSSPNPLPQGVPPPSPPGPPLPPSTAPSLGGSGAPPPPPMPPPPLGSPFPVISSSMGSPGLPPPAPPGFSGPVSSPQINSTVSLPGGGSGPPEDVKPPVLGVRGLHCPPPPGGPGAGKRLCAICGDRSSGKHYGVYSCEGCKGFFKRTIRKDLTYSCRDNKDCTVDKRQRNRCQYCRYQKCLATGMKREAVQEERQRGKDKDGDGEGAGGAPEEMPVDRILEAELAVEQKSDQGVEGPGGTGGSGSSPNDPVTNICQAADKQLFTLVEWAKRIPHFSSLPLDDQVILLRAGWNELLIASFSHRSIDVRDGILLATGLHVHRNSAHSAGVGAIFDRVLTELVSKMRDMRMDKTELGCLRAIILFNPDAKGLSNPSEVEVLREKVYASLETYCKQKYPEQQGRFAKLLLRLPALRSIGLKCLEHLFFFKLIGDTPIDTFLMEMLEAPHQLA
smiles,measurement,setting,value
Cc1ccc(C(=O)c2ccccc2)cc1,AC50,[1],75.9 µM (active)
same,outcome,[2],inactive
same,AC50,[3],28.2 µM (active)
same,outcome,[4],inactive
same,AC50,[5],4.38 µM (active)
same,AC50,[6],27 µM (active)
same,AC50,[7],28.2 µM (active)
same,outcome,[8],inactive
O=C1c2ccc(O)c(O)c2C(=O)c2c(O)ccc(O)c21,outcome,[1],inactive
same,AC50,[2],13.8 µM (active)
same,outcome,[3],inactive
same,outcome,[4],inactive
same,outcome,[5],inactive
same,outcome,[6],inactive
same,outcome,[7],inactive
same,outcome,[9],inactive
same,outcome,[8],inactive
same,outcome,[10],inactive
O=C1c2ccccc2C(=O)c2c(O)c(O)cc(O)c21,outcome,[1],inactive
same,AC50,[2],21.4 µM (active)
same,outcome,[10],inactive
CC(=O)Nc1ccc(S(N)(=O)=O)cc1,outcome,[1],inactive
same,outcome,[10],inactive
CCOC(OCC)C(=O)c1ccccc1,outcome,[1],inactive
same,outcome,[10],inactive
C=CC(=O)OCCC(F)(F)C(F)(F)C(F)(F)C(F)(F)C(F)(F)C(F)(F)F,outcome,[1],inactive
same,outcome,[2],inactive
same,outcome,[10],inactive
Cc1cc(Cc2cc(C)cc(C(C)(C)C)c2O)c(O)c(C(C)(C)C)c1,outcome,[1],inactive
same,outcome,[2],inactive
same,outcome,[10],inactive
O=S(=O)(O)c1ccc2cc(O)ccc2c1,outcome,[1],inactive
same,outcome,[2],inactive
same,outcome,[10],inactive
O=C1Cc2ccccc2N1c1c(Cl)cccc1Cl,outcome,[1],inactive
same,outcome,[2],inactive
same,outcome,[10],inactive
CCCCCC(C)OC(=O)COc1ccc(Cl)c2cccnc12 (stereo unspecified),outcome,[1],inactive
same,outcome,[10],inactive
CCCCC(CC)C(=O)O (stereo unspecified),outcome,[1],inactive
same,outcome,[3],inactive
same,outcome,[4],inactive
same,outcome,[5],inactive
same,outcome,[6],inactive
same,outcome,[7],inactive
same,outcome,[8],inactive
CCCCCCCCCC=CCC1CC(=O)OC1=O (stereo unspecified),outcome,[1],inactive
same,outcome,[10],inactive
CN(Cc1cnc2nc(N)nc(N)c2n1)c1ccc(C(=O)N[C@@H](CCC(=O)O)C(=O)O)cc1,outcome,[1],inactive
same,outcome,[3],inactive
same,outcome,[4],inactive
same,outcome,[5],inactive
same,outcome,[6],inactive
same,outcome,[7],inactive
same,outcome,[8],inactive
CC1COCc2cc3c(cc21)C(C)(C)C(C)C3(C)C (stereo unspecified),AC50,[1],8.91 µM (active)
same,outcome,[2],inactive
same,AC50,[10],128 µM (active)
Cc1cncc(C)c1,outcome,[1],inactive
same,outcome,[10],inactive
FC(OC(F)(F)C(F)(F)C(F)(F)F)C(F)(F)F (stereo unspecified),outcome,[1],inactive
same,outcome,[10],inactive
CCCCC=O,outcome,[1],inactive
same,outcome,[3],inactive
same,outcome,[4],inactive
same,outcome,[5],inactive
same,outcome,[6],inactive
same,outcome,[7],inactive
same,outcome,[8],inactive
same,outcome,[10],inactive
C=CCOCC(CO)(CO)CO,outcome,[1],inactive
same,outcome,[10],inactive
c1cc2cccc3c4cccc5cccc(c(c1)c23)c54,outcome,[1],inactive
same,outcome,[2],inactive
same,outcome,[10],inactive
O=C(Nc1cccc([N+](=O)[O-])c1)c1cc2ccccc2cc1O,outcome,[1],inactive
same,AC50,[2],17.5 µM (active)
same,outcome,[10],inactive
C=CC(C)(CCC=C(C)C)OC(C)=O (stereo unspecified),outcome,[1],inactive
same,AC50,[3],32.1 µM (active)
same,outcome,[4],inactive
same,AC50,[5],35.2 µM (active)
same,AC50,[6],27 µM (active)
same,AC50,[7],28.2 µM (active)
same,outcome,[9],inactive
same,outcome,[8],inactive
same,outcome,[10],inactive
CC(C)(C)c1ccc(CCC=O)cc1,AC50,[1],41.2 µM (active)
same,outcome,[10],inactive
CCCCCCCCCCCCCCC,outcome,[1],inactive
same,outcome,[3],inactive
same,outcome,[4],inactive
same,outcome,[5],inactive
same,outcome,[6],inactive
same,outcome,[7],inactive
same,outcome,[8],inactive
O=S(=O)(O)C(F)(F)C(F)(F)C(F)(F)C(F)(F)C(F)(F)C(F)(F)C(F)(F)C(F)(F)C(F)(F)C(F)(F)F,outcome,[1],inactive
same,AC50,[3],10.2 µM (active)
same,outcome,[3],inactive
same,AC50,[4],13.3 µM (active) and 10.6 µM (active)
same,outcome,[5],inactive
same,outcome,[6],inactive
same,outcome,[7],inactive
same,outcome,[9],inactive
same,outcome,[8],inactive
same,outcome,[10],inactive
Cc1ccc(S(=O)(=O)O)cc1,outcome,[1],inactive
same,outcome,[2],inactive
same,outcome,[10],inactive
CCCCCCCCCCCCCC[n+]1ccccc1,outcome,[1],inactive
same,outcome,[2],inactive
same,outcome,[10],inactive
CCO[Si](C)(C)OCC,outcome,[1],inactive
same,outcome,[10],inactive
Cc1cc(=O)oc2cc(O)ccc12,outcome,[1],inactive
same,outcome,[2],inactive
same,outcome,[10],inactive
O=CC(F)(F)C(F)(F)C(F)(F)F,outcome,[1],inactive
same,outcome,[2],inactive
same,outcome,[10],inactive
CC[N+](CC)(CC)Cc1ccccc1,outcome,[1],inactive
same,outcome,[3],inactive
same,outcome,[4],inactive
same,outcome,[5],inactive
same,outcome,[6],inactive
same,outcome,[7],inactive
same,outcome,[8],inactive
same,outcome,[10],inactive
O=S(=O)(O)c1ccccc1,outcome,[1],inactive
same,outcome,[10],inactive
NS(=O)(=O)O,outcome,[1],inactive
same,outcome,[2],inactive
same,outcome,[10],inactive
CCC1CO1 (stereo unspecified),outcome,[1],inactive
same,outcome,[2],inactive
same,outcome,[10],inactive
CCC(C)c1ccccc1O (stereo unspecified),AC50,[1],72.8 µM (active)
same,outcome,[3],inactive
same,outcome,[4],inactive
same,outcome,[5],inactive
same,outcome,[6],inactive
same,outcome,[7],inactive
same,outcome,[8],inactive
same,outcome,[10],inactive
CCOC=C(C(=O)OCC)C(=O)OCC,outcome,[1],inactive
same,outcome,[10],inactive
O=CC(F)(F)C(F)(F)C(F)(F)C(F)F,outcome,[1],inactive
same,outcome,[2],inactive
same,outcome,[10],inactive
CCCCc1oc2ccccc2c1C(=O)c1cc(I)c(OCCN(CC)CC)c(I)c1,outcome,[1],inactive
same,AC50,[3],24.1 µM (active)
same,AC50,[4],17.1 µM (active)
same,AC50,[5],21.6 µM (active)
same,AC50,[6],15.1 µM (active)
same,AC50,[7],9.35 µM (active)
same,AC50,[8],25.7 µM (active)
same,AC50,[10],47.5 µM (active)
CC1CNCC(C)O1 (stereo unspecified),outcome,[1],inactive
same,outcome,[2],inactive
same,outcome,[10],inactive
CCOC=O,AC50,[1],6.71 µM (active)
same,outcome,[10],inactive
Clc1ccc2c(Cl)ccnc2c1,outcome,[2],inactive
O=C(O)C(F)(F)OC(F)(F)C(F)(F)OC(F)(F)C(F)(F)OC(F)(F)C(F)(F)C(F)(F)C(F)(F)F,outcome,[2],inactive
same,AC50,[3],49.6 µM (active) and 49 µM (active)
same,AC50,[4],6.32 µM (active) and 6.18 µM (active)
same,AC50,[5],44.8 µM (active) and 46.6 µM (active)
same,AC50,[6],42.4 µM (active) and 40.5 µM (active)
same,AC50,[7],45.5 µM (active) and 50.6 µM (active)
same,AC50,[8],58.2 µM (active) and 54.8 µM (active)
same,outcome,[10],inactive
